These results are taken from PubChem BioAssay (NCI).

Compounds without any hit were thinned out: in the full panel of roughly 79,000, 15% have a hit. Values without a mark were called inactive. Calls of active or inactive are those of the source. Cut-off read from the data, not from the text of the source: active = growth inhibition above about 70%; inactive = the rest.

The nature of this test: NCI Yeast Anticancer Drug Screen. Data for the sgs1 mgt1 strain (AID 161).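 Note: 0% = growth of cultures given vehicle only.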 To be noted: S. cerevisiae sgs1 mgt1 strain, at 50.0 µM, stronger effect = higher value. Summed up:
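Inhibition of yeast growth, normalised to vehicle-treated controls, is reported for a strain bearing genetic alterations in DNA damage repair.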
As for `CC12CCCCC1CCC(Br)C2=O` (centres undefined), the growth inhibition is 70.2% (active).
Under `CC(C)c1cc(O)c(C(C)(C)C)cc1Cl` stands 77.3% (active).
As to `CCCOC(=O)CCCC(=O)N(CC)CC`, the growth inhibition was -25.1%.
Under `CCOC(=O)c1cc(Cc2ccccc2)c(=O)n(C)c1-c1ccccc1` stands 93% (active); under `COS(=O)c1cc(Cl)cc(Cl)c1OC(=O)CSSCC(=O)Oc1c(Cl)cc(Cl)cc1S(=O)OC` (centres undefined), 99% (active).
Under `ICCCCSc1cc(-c2ccccc2)[o+]c2ccccc12` stands 75.2% (active); under `Nc1cc(Cl)c2c(c1)Cc1ccccc1-2`, 84.8% (active).
Under `Cc1ccc(S(=O)(=O)NCCSSCCNS(=O)(=O)c2ccc(C)cc2)cc1` stands 96.6% (active); under `OC(Cc1cccnc1)(c1ccccc1)c1ccc(Cl)cc1` (centres undefined), 97.3% (active).
On to `Cc1ccc(C2=CC(=O)/C(=C\C(=O)c3ccc(Cl)cc3)O2)cc1`, for which the growth inhibition is 71.2% (active).
For the compound `O=C(Nc1ncnc2c1ncn2C1CC(O)C(CO)O1)c1ccccc1` (centres undefined), the growth inhibition was -0.05%.
Under `O=C1CSC(=S)N1c1ccc(F)cc1F` stands 65.2%.
Regarding `CCCOC(=O)C(Br)C(Br)C(=O)OCCC` (centres undefined), the growth inhibition is 93.5% (active).
Under `c1ccc2nc3[nH]c4ccccc4c3cc2c1` stands 50.8%; under `O=S(=O)(c1ccc(NC(=S)NCc2ccncc2)cc1)N1CCCCC1`, 10.7%; under `Nc1ccccc1Sc1ccccc1`, 62.5%.
Under `CCC(Cl)COP(=O)(OCC(Cl)CC)OC(c1ccc(Cl)c(Cl)c1)P(=O)(OCC(Cl)CC)OCC(Cl)CC` (centres undefined) stands 93% (active); under `O=C(O)/C=C\c1cc2ccccc2c2ccccc12`, 98.4% (active); under `COC(=O)C1C2CC3c4[nH]c5cc(OC)c(Br)cc5c4CCN3CC2CC(OC(=O)c2cc(OC)c(OC)c(OC)c2)C1OC` (centres undefined), 86.2% (active).
With `Cc1c2ccnc(-c3ccc(F)cc3)c2cc2c1[nH]c1ccccc12`, the growth inhibition was 65.8%.
Under `COc1cc2cc[n+]3c4ccc([N+](=O)[O-])cc4ccc3c2cc1OC` stands 70% (active).
Under `CCCCCCCCC1N(C)CCCN1C` stands 49%; under `CC1(C)OC2C(COC(c3ccccc3)(c3ccccc3)c3ccccc3)OC(n3cnc4c(=O)[nH]cnc43)C2O1` (centres undefined), 56.5%.
Regarding `COc1cccc2c1C(=O)c1c(O)c3c(c(O)c1C2=O)C[C@@](O)(C(=O)CO)C[C@@H]3OC1CC(N(C)C)C(O)C(C)O1` (some centres undefined), the growth inhibition is 91.2% (active).
